What was measured:
Assay in all cases: DAPPL (digital affinity profiling via proximity ligation, sequencing); 10 mM Tris-HCl pH 7.5, 50 mM NaCl, 1 mM DTT, 4% glycerol, room temperature, 30 min; GST-TFs on glutathione beads, 16-mer random dsDNA library, 0.1% formaldehyde crosslink after washing; high values mean tight binding
FLI1 = biological target: T1, FLI1 (Homo sapiens, UniProt Q01543 1-452); conditions: protein: recombinant; tags: N-terminal GST; dsDNA, one strand shown
T1 sequence: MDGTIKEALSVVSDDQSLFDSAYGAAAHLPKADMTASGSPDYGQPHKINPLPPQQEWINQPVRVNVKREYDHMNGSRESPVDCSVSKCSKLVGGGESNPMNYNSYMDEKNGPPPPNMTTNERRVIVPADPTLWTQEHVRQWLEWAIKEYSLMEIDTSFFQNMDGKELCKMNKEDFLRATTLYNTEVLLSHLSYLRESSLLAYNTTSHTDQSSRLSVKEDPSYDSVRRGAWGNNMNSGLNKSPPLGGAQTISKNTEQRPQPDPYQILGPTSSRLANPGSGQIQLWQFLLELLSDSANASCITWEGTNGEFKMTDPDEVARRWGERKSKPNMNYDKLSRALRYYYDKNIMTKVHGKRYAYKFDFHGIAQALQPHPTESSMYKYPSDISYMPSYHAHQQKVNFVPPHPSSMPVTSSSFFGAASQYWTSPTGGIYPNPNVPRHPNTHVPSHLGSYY
Summary of the method: (§1)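 Human transcription factors fused to GST were expressed in yeast, captured on glutathione beads, given DNA barcodes and pooled with a GST-only negative control. Pools were incubated with 200 nmole of a 16-mer random double-stranded DNA library in Tris/NaCl/DTT/glycerol buffer at room temperature for 30 min. They were then washed, crosslinked with 0.1% formaldehyde, proximity-ligated (BsaI/T4 ligase, 1 h, 37 °C), PCR-amplified and sequenced on an Illumina NextSeq500. Binding signal is each 6-mer's read frequency for a factor divided by its frequency for the GST control.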

ELK1 = biological target: T2, ELK1 (Homo sapiens, UniProt P19419 1-428); conditions: protein: recombinant; tags: N-terminal GST; dsDNA, one strand shown
T2 sequence: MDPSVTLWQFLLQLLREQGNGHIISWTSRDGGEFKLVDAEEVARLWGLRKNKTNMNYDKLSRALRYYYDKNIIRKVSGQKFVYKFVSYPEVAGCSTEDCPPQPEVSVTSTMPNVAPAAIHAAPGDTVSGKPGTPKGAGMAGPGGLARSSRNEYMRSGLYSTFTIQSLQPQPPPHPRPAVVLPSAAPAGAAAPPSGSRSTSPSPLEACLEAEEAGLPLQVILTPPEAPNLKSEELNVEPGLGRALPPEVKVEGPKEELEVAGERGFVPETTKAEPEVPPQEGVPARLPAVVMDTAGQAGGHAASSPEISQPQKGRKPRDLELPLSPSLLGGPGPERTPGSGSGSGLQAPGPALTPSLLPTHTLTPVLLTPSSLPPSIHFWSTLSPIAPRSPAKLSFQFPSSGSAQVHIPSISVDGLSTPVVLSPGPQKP
Summary of the method: as §1

GABPA = biological target: T3, GABPA (Homo sapiens, UniProt Q06546 1-454); conditions: protein: recombinant; tags: N-terminal GST; dsDNA, one strand shown
T3 sequence: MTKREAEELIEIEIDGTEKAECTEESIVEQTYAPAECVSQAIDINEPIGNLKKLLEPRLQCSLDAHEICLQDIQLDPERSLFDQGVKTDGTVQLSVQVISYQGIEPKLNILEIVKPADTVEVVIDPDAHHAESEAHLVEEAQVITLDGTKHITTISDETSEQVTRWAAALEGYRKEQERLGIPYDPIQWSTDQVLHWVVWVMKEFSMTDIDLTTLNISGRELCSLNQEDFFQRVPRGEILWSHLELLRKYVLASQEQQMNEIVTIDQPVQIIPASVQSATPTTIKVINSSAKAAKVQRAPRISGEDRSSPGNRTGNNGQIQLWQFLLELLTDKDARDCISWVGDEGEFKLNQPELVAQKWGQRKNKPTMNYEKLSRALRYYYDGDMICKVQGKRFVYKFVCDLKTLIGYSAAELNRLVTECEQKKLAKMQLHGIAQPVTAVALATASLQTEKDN
Summary of the method: as §1

ERG = biological target: T4, ERG (Homo sapiens, UniProt P11308 1-479); conditions: protein: recombinant; tags: N-terminal GST; dsDNA, one strand shown
T4 sequence: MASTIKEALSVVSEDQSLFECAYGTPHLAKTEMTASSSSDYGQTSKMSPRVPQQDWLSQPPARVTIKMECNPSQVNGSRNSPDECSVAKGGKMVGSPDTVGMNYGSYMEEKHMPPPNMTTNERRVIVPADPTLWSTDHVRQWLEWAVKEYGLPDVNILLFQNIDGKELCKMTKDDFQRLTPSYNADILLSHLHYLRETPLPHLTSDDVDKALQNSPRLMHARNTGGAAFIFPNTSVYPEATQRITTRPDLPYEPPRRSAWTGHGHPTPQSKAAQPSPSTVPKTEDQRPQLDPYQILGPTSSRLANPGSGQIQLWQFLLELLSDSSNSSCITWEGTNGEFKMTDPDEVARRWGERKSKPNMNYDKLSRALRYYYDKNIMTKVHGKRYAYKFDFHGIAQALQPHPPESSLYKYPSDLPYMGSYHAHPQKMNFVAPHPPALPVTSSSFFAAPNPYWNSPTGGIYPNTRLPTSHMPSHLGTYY
Summary of the method: as §1

ELF1 = ELF1 (Homo sapiens, UniProt P32519 1-619); conditions: protein: recombinant; tags: N-terminal GST; dsDNA, one strand shown
ELF1, sequence (P32519 whole entry): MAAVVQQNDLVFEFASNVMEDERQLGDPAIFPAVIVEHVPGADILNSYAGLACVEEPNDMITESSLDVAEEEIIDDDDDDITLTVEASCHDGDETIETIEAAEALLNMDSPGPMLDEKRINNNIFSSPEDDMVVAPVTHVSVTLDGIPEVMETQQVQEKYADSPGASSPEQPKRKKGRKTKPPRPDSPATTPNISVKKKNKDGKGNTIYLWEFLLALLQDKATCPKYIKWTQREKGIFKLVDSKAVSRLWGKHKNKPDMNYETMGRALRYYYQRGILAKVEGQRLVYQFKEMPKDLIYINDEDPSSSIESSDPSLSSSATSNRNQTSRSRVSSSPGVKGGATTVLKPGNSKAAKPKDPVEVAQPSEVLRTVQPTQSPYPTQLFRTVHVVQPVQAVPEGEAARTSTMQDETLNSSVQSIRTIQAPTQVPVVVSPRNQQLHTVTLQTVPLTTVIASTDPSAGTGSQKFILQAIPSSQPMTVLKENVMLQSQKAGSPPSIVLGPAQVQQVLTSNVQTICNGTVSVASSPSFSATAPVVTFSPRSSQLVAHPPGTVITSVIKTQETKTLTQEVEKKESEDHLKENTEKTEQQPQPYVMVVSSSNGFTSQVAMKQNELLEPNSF
Summary of the method: as §1

EHF = biological target: T5, EHF (Homo sapiens, UniProt Q9NZC4 1-300); conditions: protein: recombinant; tags: N-terminal GST; dsDNA, one strand shown
T5 sequence: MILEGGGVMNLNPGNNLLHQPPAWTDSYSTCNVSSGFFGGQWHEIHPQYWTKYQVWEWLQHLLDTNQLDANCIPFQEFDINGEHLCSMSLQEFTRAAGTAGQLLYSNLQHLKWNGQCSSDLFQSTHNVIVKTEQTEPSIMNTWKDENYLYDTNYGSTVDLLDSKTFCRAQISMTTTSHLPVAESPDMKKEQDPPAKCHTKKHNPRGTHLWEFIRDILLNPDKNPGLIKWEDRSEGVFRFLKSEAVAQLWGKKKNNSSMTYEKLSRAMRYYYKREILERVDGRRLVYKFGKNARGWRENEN
Summary of the method: as §1

SPI1 = SPI1 (Homo sapiens, UniProt P17947 1-270); conditions: protein: recombinant; tags: N-terminal GST; dsDNA, one strand shown
Summary of the method: as §1

SPIB = SPIB (Homo sapiens, UniProt Q01892 1-262); conditions: protein: recombinant; tags: N-terminal GST; dsDNA, one strand shown
SPIB, sequence (Q01892 whole entry): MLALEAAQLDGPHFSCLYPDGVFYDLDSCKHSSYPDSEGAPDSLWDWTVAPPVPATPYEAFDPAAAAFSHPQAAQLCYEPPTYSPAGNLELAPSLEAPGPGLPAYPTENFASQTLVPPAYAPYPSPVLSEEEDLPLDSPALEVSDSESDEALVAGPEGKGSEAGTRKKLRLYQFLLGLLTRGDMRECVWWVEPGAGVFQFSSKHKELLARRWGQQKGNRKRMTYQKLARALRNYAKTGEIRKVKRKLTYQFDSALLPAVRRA
Summary of the method: as §1

ELK3 = biological target: T6, ELK3 (Homo sapiens, UniProt P41970 1-407); conditions: protein: recombinant; tags: N-terminal GST; dsDNA, one strand shown
T6 sequence: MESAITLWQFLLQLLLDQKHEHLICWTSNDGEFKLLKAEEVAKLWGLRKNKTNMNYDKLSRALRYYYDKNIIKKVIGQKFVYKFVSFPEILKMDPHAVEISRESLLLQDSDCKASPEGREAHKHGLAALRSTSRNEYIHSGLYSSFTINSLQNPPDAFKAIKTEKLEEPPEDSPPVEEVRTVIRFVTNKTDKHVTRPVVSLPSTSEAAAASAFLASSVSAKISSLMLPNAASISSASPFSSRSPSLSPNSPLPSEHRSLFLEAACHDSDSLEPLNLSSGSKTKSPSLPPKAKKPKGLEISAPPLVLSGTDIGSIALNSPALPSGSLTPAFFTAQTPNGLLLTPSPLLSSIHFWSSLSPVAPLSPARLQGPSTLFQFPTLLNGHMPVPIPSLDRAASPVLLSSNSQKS
Summary of the method: as §1

FEV = biological target: T7, FEV (Homo sapiens, UniProt Q99581 1-238); conditions: protein: recombinant; tags: N-terminal GST; dsDNA, one strand shown
T7 sequence: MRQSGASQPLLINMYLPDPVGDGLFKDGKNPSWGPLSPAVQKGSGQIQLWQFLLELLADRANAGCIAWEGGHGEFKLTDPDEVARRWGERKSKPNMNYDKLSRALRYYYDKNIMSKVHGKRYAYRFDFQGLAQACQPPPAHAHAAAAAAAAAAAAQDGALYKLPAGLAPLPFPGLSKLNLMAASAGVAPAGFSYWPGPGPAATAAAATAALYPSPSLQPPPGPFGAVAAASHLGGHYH
Summary of the method: as §1

ETV5 = ETV5 (Homo sapiens, UniProt P41161 1-510); conditions: protein: recombinant; tags: N-terminal GST; dsDNA, one strand shown
ETV5, sequence (P41161 whole entry): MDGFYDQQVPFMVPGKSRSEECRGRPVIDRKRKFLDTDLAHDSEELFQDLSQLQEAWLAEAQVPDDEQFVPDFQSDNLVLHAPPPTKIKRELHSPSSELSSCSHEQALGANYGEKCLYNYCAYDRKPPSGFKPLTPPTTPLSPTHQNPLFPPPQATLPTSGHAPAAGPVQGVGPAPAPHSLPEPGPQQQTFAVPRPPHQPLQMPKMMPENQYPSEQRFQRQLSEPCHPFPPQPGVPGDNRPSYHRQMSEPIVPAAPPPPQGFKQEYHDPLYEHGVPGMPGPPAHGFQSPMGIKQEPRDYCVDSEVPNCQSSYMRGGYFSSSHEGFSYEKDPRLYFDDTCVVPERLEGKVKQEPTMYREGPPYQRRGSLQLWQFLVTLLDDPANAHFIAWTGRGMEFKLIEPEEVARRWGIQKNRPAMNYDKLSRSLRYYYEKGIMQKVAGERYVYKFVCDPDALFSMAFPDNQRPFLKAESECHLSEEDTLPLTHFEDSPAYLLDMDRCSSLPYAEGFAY
Summary of the method: as §1

HSF1 = HSF1 (Homo sapiens, UniProt Q00613 1-529); conditions: protein: recombinant; tags: N-terminal GST; chain copies: 3; dsDNA, one strand shown
HSF1, sequence (Q00613 whole entry): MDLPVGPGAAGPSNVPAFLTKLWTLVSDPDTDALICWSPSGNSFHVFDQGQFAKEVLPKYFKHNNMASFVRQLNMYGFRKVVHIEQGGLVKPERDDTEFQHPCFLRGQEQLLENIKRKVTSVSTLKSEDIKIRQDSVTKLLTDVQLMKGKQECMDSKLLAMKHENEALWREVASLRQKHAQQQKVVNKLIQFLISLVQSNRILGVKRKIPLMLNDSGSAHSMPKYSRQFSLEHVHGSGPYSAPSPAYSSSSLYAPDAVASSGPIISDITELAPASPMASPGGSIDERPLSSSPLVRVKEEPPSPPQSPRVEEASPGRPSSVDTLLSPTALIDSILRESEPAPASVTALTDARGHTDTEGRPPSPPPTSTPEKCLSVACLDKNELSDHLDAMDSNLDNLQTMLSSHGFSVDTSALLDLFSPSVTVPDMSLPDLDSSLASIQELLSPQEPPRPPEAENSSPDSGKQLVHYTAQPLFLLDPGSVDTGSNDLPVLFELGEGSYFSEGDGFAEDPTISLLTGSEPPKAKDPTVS
Summary of the method: as §1

SPIC = biological target: T8, SPIC (Homo sapiens, UniProt Q8N5J4 1-248); conditions: protein: recombinant; tags: N-terminal GST; dsDNA, one strand shown
T8 sequence: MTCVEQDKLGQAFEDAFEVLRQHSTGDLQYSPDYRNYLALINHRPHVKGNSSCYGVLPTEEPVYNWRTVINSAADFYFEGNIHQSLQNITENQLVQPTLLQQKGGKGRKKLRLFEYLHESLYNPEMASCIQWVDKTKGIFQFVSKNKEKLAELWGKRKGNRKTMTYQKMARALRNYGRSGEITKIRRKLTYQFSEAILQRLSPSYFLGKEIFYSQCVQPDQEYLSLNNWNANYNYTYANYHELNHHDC
Summary of the method: as §1

ELF4 = ELF4 (Homo sapiens, UniProt Q99607 1-663); conditions: protein: recombinant; tags: N-terminal GST; dsDNA, one strand shown
ELF4, sequence (Q99607 whole entry): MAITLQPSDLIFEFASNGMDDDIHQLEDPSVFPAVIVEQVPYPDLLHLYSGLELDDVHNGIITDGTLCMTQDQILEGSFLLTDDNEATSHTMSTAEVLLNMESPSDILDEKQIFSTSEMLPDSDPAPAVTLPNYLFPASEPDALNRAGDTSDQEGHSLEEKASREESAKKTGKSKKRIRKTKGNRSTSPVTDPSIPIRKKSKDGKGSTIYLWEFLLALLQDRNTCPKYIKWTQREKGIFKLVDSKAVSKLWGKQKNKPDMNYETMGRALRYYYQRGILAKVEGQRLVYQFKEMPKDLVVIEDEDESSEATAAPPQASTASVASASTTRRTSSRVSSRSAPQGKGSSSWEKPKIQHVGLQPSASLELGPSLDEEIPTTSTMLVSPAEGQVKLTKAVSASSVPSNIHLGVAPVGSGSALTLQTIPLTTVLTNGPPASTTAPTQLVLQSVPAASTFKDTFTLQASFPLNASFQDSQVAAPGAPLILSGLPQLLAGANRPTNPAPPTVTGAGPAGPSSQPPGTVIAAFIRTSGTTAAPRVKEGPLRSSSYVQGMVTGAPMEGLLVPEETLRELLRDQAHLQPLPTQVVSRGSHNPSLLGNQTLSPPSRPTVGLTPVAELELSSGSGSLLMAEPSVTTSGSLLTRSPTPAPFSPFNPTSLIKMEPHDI
Summary of the method: as §1

ELK4 = biological target: T9, ELK4 (Homo sapiens, UniProt P28324-2 1-405); conditions: protein: recombinant; tags: N-terminal GST; dsDNA, one strand shown
T9 sequence: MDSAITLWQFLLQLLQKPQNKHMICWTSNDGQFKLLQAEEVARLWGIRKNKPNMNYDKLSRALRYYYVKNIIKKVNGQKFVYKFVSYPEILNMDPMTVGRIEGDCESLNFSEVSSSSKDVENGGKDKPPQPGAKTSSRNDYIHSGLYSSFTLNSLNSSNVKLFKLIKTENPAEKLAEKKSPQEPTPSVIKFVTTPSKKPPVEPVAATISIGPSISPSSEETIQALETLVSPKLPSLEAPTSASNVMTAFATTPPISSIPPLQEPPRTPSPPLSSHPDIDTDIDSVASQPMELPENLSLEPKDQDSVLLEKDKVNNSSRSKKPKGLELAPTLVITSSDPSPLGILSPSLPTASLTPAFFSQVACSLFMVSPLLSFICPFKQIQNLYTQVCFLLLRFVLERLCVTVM
Summary of the method: as §1

ETV2 = biological target: T10, ETV2 (Homo sapiens, UniProt O00321 1-342); conditions: protein: recombinant; tags: N-terminal GST; dsDNA, one strand shown
T10 sequence: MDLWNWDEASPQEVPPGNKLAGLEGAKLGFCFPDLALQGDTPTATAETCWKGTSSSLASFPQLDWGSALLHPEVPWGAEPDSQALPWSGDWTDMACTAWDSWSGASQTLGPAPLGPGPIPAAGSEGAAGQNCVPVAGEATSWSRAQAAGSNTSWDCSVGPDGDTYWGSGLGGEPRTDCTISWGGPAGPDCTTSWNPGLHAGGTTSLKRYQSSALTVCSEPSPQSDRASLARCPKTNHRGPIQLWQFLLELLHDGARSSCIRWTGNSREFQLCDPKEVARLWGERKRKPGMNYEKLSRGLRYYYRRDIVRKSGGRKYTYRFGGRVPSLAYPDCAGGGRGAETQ
Summary of the method: as §1

ELF3 = biological target: T11, ELF3 (Homo sapiens, UniProt P78545 1-371); conditions: protein: recombinant; tags: N-terminal GST; dsDNA, one strand shown
T11 sequence: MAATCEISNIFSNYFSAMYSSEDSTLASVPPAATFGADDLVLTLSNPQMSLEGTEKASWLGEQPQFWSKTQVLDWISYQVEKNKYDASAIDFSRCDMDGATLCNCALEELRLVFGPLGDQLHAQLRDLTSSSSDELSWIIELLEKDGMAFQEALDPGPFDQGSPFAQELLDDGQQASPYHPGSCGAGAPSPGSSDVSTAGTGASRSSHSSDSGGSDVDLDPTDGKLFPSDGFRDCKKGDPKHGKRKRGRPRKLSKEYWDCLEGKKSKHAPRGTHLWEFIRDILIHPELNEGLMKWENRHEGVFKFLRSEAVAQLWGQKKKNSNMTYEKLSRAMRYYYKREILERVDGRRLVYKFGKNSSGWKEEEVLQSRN
Summary of the method: as §1

CRX = CRX (Homo sapiens, UniProt O43186 1-299); conditions: protein: recombinant; tags: N-terminal GST; dsDNA, one strand shown
CRX, sequence (O43186 whole entry): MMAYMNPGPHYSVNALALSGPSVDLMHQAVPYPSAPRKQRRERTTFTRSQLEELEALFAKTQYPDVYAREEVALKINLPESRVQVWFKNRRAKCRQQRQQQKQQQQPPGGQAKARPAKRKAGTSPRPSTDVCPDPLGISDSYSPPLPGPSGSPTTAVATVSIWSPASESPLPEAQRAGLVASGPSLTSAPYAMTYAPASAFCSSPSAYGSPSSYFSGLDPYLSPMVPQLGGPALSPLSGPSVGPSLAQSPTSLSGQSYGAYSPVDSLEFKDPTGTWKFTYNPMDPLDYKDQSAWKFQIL
Summary of the method: as §1

ETV1 = ETV1 (Homo sapiens, UniProt P50549 1-477); conditions: protein: recombinant; tags: N-terminal GST; dsDNA, one strand shown
ETV1, sequence (P50549 whole entry): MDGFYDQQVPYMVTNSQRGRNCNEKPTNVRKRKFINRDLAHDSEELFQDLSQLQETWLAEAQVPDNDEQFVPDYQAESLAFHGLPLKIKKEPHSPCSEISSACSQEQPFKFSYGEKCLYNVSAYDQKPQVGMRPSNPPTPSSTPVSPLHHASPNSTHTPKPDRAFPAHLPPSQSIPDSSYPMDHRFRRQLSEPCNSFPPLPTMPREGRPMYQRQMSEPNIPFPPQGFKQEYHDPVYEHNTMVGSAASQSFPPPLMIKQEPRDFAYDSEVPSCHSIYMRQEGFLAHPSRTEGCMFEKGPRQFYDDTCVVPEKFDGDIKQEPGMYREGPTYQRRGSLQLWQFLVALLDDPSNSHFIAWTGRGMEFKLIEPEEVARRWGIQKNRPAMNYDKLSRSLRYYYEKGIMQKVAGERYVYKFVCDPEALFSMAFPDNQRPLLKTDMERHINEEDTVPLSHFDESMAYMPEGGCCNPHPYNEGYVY
Summary of the method: as §1

## AATCTG
FLI1
  binding signal: 1.48 fold enrichment (6-mer frequency, TF over GST control)
ELK1
  binding signal: 1.33 fold enrichment (6-mer frequency, TF over GST control)
GABPA
  binding signal: 1.49 fold enrichment (6-mer frequency, TF over GST control)
ERG
  binding signal: 1.46 fold enrichment (6-mer frequency, TF over GST control)
ELF1
  binding signal: 1.48 fold enrichment (6-mer frequency, TF over GST control)
EHF
  binding signal: 1.31 fold enrichment (6-mer frequency, TF over GST control)
SPI1
  binding signal: 1.42 fold enrichment (6-mer frequency, TF over GST control)
SPIB
  binding signal: 1.51 fold enrichment (6-mer frequency, TF over GST control)
ELK3
  binding signal: 1.34 fold enrichment (6-mer frequency, TF over GST control)
FEV
  binding signal: 1.41 fold enrichment (6-mer frequency, TF over GST control)
ETV5
  binding signal: 1.4 fold enrichment (6-mer frequency, TF over GST control)
HSF1
  binding signal: 2.17 fold enrichment (6-mer frequency, TF over GST control)
SPIC
  binding signal: 1.52 fold enrichment (6-mer frequency, TF over GST control)
ELF4
  binding signal: 1.57 fold enrichment (6-mer frequency, TF over GST control)
ELK4
  binding signal: 1.55 fold enrichment (6-mer frequency, TF over GST control)
ETV2
  binding signal: 1.45 fold enrichment (6-mer frequency, TF over GST control)
ELF3
  binding signal: 1.47 fold enrichment (6-mer frequency, TF over GST control)
CRX
  binding signal: 2.75 fold enrichment (6-mer frequency, TF over GST control)
ETV1
  binding signal: 1.58 fold enrichment (6-mer frequency, TF over GST control)

Reference: article PMC7862700, “An all-to-all approach to the identification of sequence-specific readers for epigenetic DNA modifications on cytosine”
